Substitutions are numbered along the chain they refer to; changes in the protein carry UniProt numbers. Over roughly 16,000 sequences, “ka relative to ugcaugu” has its median near 0.096; the highest 2% begin near 0.35. This is one part of a sample in which the highest values are shown more often than they occur.
T1: RBFOX1 RRM RbFoxmut (Fox-RRM*) (Homo sapiens, UniProt Q9NWB1 109-208, R118D;E147R;N151S;E152T)
T1 sequence: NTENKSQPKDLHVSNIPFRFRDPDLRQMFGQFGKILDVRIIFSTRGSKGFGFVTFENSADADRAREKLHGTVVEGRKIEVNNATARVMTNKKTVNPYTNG

B1: UAAGGAG (DNA:RNA)
RNA: GGGAGACCGGAAUUCAGAUUGUCCUAAGGAGUUAAAUCCCGUCGUAGCCACCA
DNA 1: CAATCTGAATTCCGGTCTCCC
DNA 2: TGGTGGCTACGACGGGATT
B2: AGUAGGG (DNA:RNA)
RNA: B1 RNA with U25A, A26G, A27U, G28A, A30G
DNA 1: CAATCTGAATTCCGGTCTCCC
DNA 2: TGGTGGCTACGACGGGATT
B3: CAAGUGG (DNA:RNA)
RNA: B1 RNA with U25C, G29U, A30G
DNA 1: CAATCTGAATTCCGGTCTCCC
DNA 2: TGGTGGCTACGACGGGATT
B4: AUUCAGA (DNA:RNA)
RNA: GGGAGACCGGAAUUCAGAUUGUCCAUUCAGAUUAAAUCCCGUCGUAGCCACCA
DNA 1: CAATCTGAATTCCGGTCTCCC
DNA 2: TGGTGGCTACGACGGGATT
B5: AGUCACU (DNA:RNA)
RNA: B4 RNA with U26G, G30C, A31U
DNA 1: CAATCTGAATTCCGGTCTCCC
DNA 2: TGGTGGCTACGACGGGATT
B6: UACUUUU (DNA:RNA)
RNA: B1 RNA with A27C, G28U, G29U, A30U, G31U
DNA 1: CAATCTGAATTCCGGTCTCCC
DNA 2: TGGTGGCTACGACGGGATT
B7: UCCUCCU (DNA:RNA)
RNA: B1 RNA with A26C, A27C, G28U, G29C, A30C, G31U
DNA 1: CAATCTGAATTCCGGTCTCCC
DNA 2: TGGTGGCTACGACGGGATT
B8: UCUGGCC (DNA:RNA)
RNA: B1 RNA with A26C, A27U, A30C, G31C
DNA 1: CAATCTGAATTCCGGTCTCCC
DNA 2: TGGTGGCTACGACGGGATT
B9: UCCUGGA (DNA:RNA)
RNA: B4 RNA with A25U, U26C, U27C, C28U, A29G
DNA 1: CAATCTGAATTCCGGTCTCCC
DNA 2: TGGTGGCTACGACGGGATT
B10: UGGAUCU (DNA:RNA)
RNA: B1 RNA with A26G, A27G, G28A, G29U, A30C, G31U
DNA 1: CAATCTGAATTCCGGTCTCCC
DNA 2: TGGTGGCTACGACGGGATT
B11: UGGAAUC (DNA:RNA)
RNA: B4 RNA with A25U, U26G, U27G, C28A, G30U, A31C
DNA 1: CAATCTGAATTCCGGTCTCCC
DNA 2: TGGTGGCTACGACGGGATT
B12: UGGAGAU (DNA:RNA)
RNA: B1 RNA with A26G, A27G, G28A, G31U
DNA 1: CAATCTGAATTCCGGTCTCCC
DNA 2: TGGTGGCTACGACGGGATT
B13: UGGACUC (DNA:RNA)
RNA: B1 RNA with A26G, A27G, G28A, G29C, A30U, G31C
DNA 1: CAATCTGAATTCCGGTCTCCC
DNA 2: TGGTGGCTACGACGGGATT
B14: CUGGAUC (DNA:RNA)
RNA: B4 RNA with A25C, U27G, C28G, G30U, A31C
DNA 1: CAATCTGAATTCCGGTCTCCC
DNA 2: TGGTGGCTACGACGGGATT
B15: UGGAUUC (DNA:RNA)
RNA: B1 RNA with A26G, A27G, G28A, G29U, A30U, G31C
DNA 1: CAATCTGAATTCCGGTCTCCC
DNA 2: TGGTGGCTACGACGGGATT
B16: UGGAGUC (DNA:RNA)
RNA: B1 RNA with A26G, A27G, G28A, A30U, G31C
DNA 1: CAATCTGAATTCCGGTCTCCC
DNA 2: TGGTGGCTACGACGGGATT
B17: UGGAUUG (DNA:RNA)
RNA: B1 RNA with A26G, A27G, G28A, G29U, A30U
DNA 1: CAATCTGAATTCCGGTCTCCC
DNA 2: TGGTGGCTACGACGGGATT
B18: UGGAGAA (DNA:RNA)
RNA: B1 RNA with A26G, A27G, G28A, G31A
DNA 1: CAATCTGAATTCCGGTCTCCC
DNA 2: TGGTGGCTACGACGGGATT
B19: UGGAAUG (DNA:RNA)
RNA: B1 RNA with A26G, A27G, G28A, G29A, A30U
DNA 1: CAATCTGAATTCCGGTCTCCC
DNA 2: TGGTGGCTACGACGGGATT
B20: UGGGAUC (DNA:RNA)
RNA: B1 RNA with A26G, A27G, G29A, A30U, G31C
DNA 1: CAATCTGAATTCCGGTCTCCC
DNA 2: TGGTGGCTACGACGGGATT
B21: CCAGUUC (DNA:RNA)
RNA: B1 RNA with U25C, A26C, G29U, A30U, G31C
DNA 1: CAATCTGAATTCCGGTCTCCC
DNA 2: TGGTGGCTACGACGGGATT
B22: UCAGAGG (DNA:RNA)
RNA: B1 RNA with A26C, G29A, A30G
DNA 1: CAATCTGAATTCCGGTCTCCC
DNA 2: TGGTGGCTACGACGGGATT
B23: CCAUUUC (DNA:RNA)
RNA: B1 RNA with U25C, A26C, G28U, G29U, A30U, G31C
DNA 1: CAATCTGAATTCCGGTCTCCC
DNA 2: TGGTGGCTACGACGGGATT
B24: UGAUAGC (DNA:RNA)
RNA: B4 RNA with A25U, U26G, U27A, C28U, A31C
DNA 1: CAATCTGAATTCCGGTCTCCC
DNA 2: TGGTGGCTACGACGGGATT
B25: UAUAGUG (DNA:RNA)
RNA: B1 RNA with A27U, G28A, A30U
DNA 1: CAATCTGAATTCCGGTCTCCC
DNA 2: TGGTGGCTACGACGGGATT
B26: AGUGAUA (DNA:RNA)
RNA: B4 RNA with U26G, C28G, G30U
DNA 1: CAATCTGAATTCCGGTCTCCC
DNA 2: TGGTGGCTACGACGGGATT
B27: UAGGGUG (DNA:RNA)
RNA: B1 RNA with A27G, A30U
DNA 1: CAATCTGAATTCCGGTCTCCC
DNA 2: TGGTGGCTACGACGGGATT
B28: UCCACGA (DNA:RNA)
RNA: B4 RNA with A25U, U26C, U27C, C28A, A29C
DNA 1: CAATCTGAATTCCGGTCTCCC
DNA 2: TGGTGGCTACGACGGGATT
B29: CGAGCCU (DNA:RNA)
RNA: B1 RNA with U25C, A26G, G29C, A30C, G31U
DNA 1: CAATCTGAATTCCGGTCTCCC
DNA 2: TGGTGGCTACGACGGGATT
B30: UGAUGGA (DNA:RNA)
RNA: B1 RNA with A26G, G28U, A30G, G31A
DNA 1: CAATCTGAATTCCGGTCTCCC
DNA 2: TGGTGGCTACGACGGGATT
B31: UGGAUGA (DNA:RNA)
RNA: B4 RNA with A25U, U26G, U27G, C28A, A29U
DNA 1: CAATCTGAATTCCGGTCTCCC
DNA 2: TGGTGGCTACGACGGGATT
B32: CGGAUGA (DNA:RNA)
RNA: B4 RNA with A25C, U26G, U27G, C28A, A29U
DNA 1: CAATCTGAATTCCGGTCTCCC
DNA 2: TGGTGGCTACGACGGGATT
B33: GGGUGGA (DNA:RNA)
RNA: B4 RNA with A25G, U26G, U27G, C28U, A29G
DNA 1: CAATCTGAATTCCGGTCTCCC
DNA 2: TGGTGGCTACGACGGGATT
B34: AAAUCUG (DNA:RNA)
RNA: B1 RNA with U25A, G28U, G29C, A30U
DNA 1: CAATCTGAATTCCGGTCTCCC
DNA 2: TGGTGGCTACGACGGGATT
B35: UCACACA (DNA:RNA)
RNA: B4 RNA with A25U, U26C, U27A, G30C
DNA 1: CAATCTGAATTCCGGTCTCCC
DNA 2: TGGTGGCTACGACGGGATT

target: T1, RBFOX1 RRM RbFoxmut (Fox-RRM*); test: EMSA; HiTS-Eq, 1 nM pool, 10 min; buffer printed only for the single-RNA assays: 10 mM Tris pH 7.5, 150 mM NaCl, 3.4 mM EDTA, 0.001% NP-40, 30 C; details: tags: His6 N-terminal (pET28a); label: 5' 32P
Procedure, shortened: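 Relative association constants, normalised to the cognate motif, were derived by comparing read counts of each RNA species with those of the control reaction. The RNA sequenced was the free fraction, separated by 8% native PAGE after a 10 min equilibration in 50 µL of 1 nM 5′-radiolabelled RNA (7 randomized nucleotides) with increasing concentrations of purified wild-type or mutant RbFox RRM.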

Question: How did the binding signal turn out when B1 was run?
Answer: 0.11 KA relative to UGCAUGU

Question: B2 was tested. Which binding signal did it give?
Answer: 0.0759 KA relative to UGCAUGU

Question: Which binding signal does the source give for B3 here?
Answer: 0.0554 KA relative to UGCAUGU

Question: B4 was tested. Which binding signal did it give?
Answer: 0.0812 KA relative to UGCAUGU

Question: B5 was tested. Which binding signal did it give?
Answer: 0.0668 KA relative to UGCAUGU

Question: B6 was tested. Which binding signal did it give?
Answer: 0.097 KA relative to UGCAUGU

Question: With B7 as the binder, how does the binding signal read?
Answer: 0.0641 KA relative to UGCAUGU

Question: For B8, which binding signal is on record?
Answer: 0.161 KA relative to UGCAUGU

Question: How did the binding signal turn out when B9 was run?
Answer: 0.0709 KA relative to UGCAUGU

Question: How did the binding signal turn out when B10 was run?
Answer: 0.259 KA relative to UGCAUGU

Question: How did the binding signal turn out when B11 was run?
Answer: 0.458 KA relative to UGCAUGU

Question: With B12 as the binder, how does the binding signal read?
Answer: 0.094 KA relative to UGCAUGU

Question: For B13, which binding signal is on record?
Answer: 0.0856 KA relative to UGCAUGU

Question: With B14 as the binder, how does the binding signal read?
Answer: 0.274 KA relative to UGCAUGU

Question: B15 was tested. Which binding signal did it give?
Answer: 0.139 KA relative to UGCAUGU

Question: Which binding signal does the source give for B16 here?
Answer: 0.18 KA relative to UGCAUGU

Question: With B17 as the binder, how does the binding signal read?
Answer: 0.526 KA relative to UGCAUGU

Question: Which binding signal does the source give for B18 here?
Answer: 0.0999 KA relative to UGCAUGU

Question: Which binding signal does the source give for B19 here?
Answer: 1.66 KA relative to UGCAUGU

Question: Which binding signal does the source give for B20 here?
Answer: 0.357 KA relative to UGCAUGU

Question: For B21, which binding signal is on record?
Answer: 0.073 KA relative to UGCAUGU

Question: Which binding signal does the source give for B22 here?
Answer: 0.0974 KA relative to UGCAUGU

Question: With B23 as the binder, how does the binding signal read?
Answer: 0.0493 KA relative to UGCAUGU

Question: How did the binding signal turn out when B24 was run?
Answer: 0.0858 KA relative to UGCAUGU

Question: With B25 as the binder, how does the binding signal read?
Answer: 0.137 KA relative to UGCAUGU

Question: Which binding signal does the source give for B26 here?
Answer: 0.133 KA relative to UGCAUGU

Question: B27 was tested. Which binding signal did it give?
Answer: 0.149 KA relative to UGCAUGU

Question: For B28, which binding signal is on record?
Answer: 0.0743 KA relative to UGCAUGU

Question: For B29, which binding signal is on record?
Answer: 0.103 KA relative to UGCAUGU

Question: With B30 as the binder, how does the binding signal read?
Answer: 0.0611 KA relative to UGCAUGU

Question: How did the binding signal turn out when B31 was run?
Answer: 0.401 KA relative to UGCAUGU

Question: Which binding signal does the source give for B32 here?
Answer: 0.235 KA relative to UGCAUGU

Question: With B33 as the binder, how does the binding signal read?
Answer: 0.0811 KA relative to UGCAUGU

Question: For B34, which binding signal is on record?
Answer: 0.0533 KA relative to UGCAUGU

Question: B35 was tested. Which binding signal did it give?
Answer: 0.0876 KA relative to UGCAUGU
